From PubChem BioAssay
For part of these data: Results with a measured potency or affinity are listed apart. Calls of active or inactive are those of the source. Unless noted, cut-off not given; nearly all actives show IC50 up to about 0.91 µM.

These molecules were tested against Protein kinase 7 (PK7), Plasmodium falciparum 3D7 (PF3D7_0213400) (UniProt Q7YTF7) (assay: inhibition of Plasmodium PK7 catalytic activity – biochemical, TCAMS antimalarial set, Kinase-Glo luminescence (AID 1159587; call rule not given here)). Settings: recombinant PfPK7, Kinase-Glo ATP depletion luminescence.
Sequence of Protein kinase 7 (PK7), Plasmodium falciparum 3D7 (PF3D7_0213400) (Q7YTF7 1-343): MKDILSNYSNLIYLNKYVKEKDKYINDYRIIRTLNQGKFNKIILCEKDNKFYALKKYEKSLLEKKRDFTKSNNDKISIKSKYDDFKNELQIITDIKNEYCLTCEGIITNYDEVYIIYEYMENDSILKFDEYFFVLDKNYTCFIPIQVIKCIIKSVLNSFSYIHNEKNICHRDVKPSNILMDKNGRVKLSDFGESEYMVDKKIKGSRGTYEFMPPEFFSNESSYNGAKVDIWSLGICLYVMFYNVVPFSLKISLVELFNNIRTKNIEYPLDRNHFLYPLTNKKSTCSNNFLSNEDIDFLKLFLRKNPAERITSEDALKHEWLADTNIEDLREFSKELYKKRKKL

outcome, inactive:
CC1(CCc2ccccc2)N=C(N)N=C(N)C1c1ccc(Cl)c(Cl)c1 (stereo not drawn), CCN(CC)C(=NCCCCCCN=C(NC(N)=NCc1cccc(Cl)c1)N(CC)CC)NC(N)=NCc1cccc(Cl)c1, Cc1nc(-c2ccc(-c3ccc(NC(=O)c4coc5ccc(N6C[C@@H](C)N[C@@H](C)C6)cc45)cc3)c(C)c2)no1, COc1ccc(CCn2c(=N)c(C(=O)NCc3cccnc3)cc3c(=O)n4cccc(C)c4nc32)cc1, O=C(NCC1CCN(Cc2ccc(F)cc2)C1)c1cc(-c2cccc(C(F)(F)F)c2)cs1 (stereo not drawn), c1ccc(COc2ccc(C3CCCCC3)cc2)nc1, Clc1ccc2c(NCCNc3ccnc4cc(Cl)ccc34)ccnc2c1, NC1=NC(c2ccccc2)(c2ccccc2)C(=O)N1CC1CCC1, CCc1cn2c3c(cc(C(=O)N[C@@H](Cc4cc(F)cc(F)c4)[C@H](O)CNC4CC4)cc13)N(C)S(=O)(=O)CC2, CCNc1cc(C(=O)N[C@@H](Cc2ccc(F)c(F)c2)[C@H](O)CNCc2cccc(OC)c2)cc(N2CCCCS2(=O)=O)c1, CN(C)CCOc1cc(NC(=O)Nc2ccc(-c3ccncc3)c(C(F)(F)F)c2)ccc1Cl, COc1c(C2CCN(CCCCNC(=O)c3noc(-c4ccc(C#N)cc4)n3)CC2)ccc2c1CCCC2, CC1(C)N=C(N)N=C(N)N1OCCCCOc1ccccc1, O=C(Nc1cccc(-c2cccc(-c3nc4ccccc4[nH]3)c2)c1)N[C@@H]1C[C@H]1c1ccccc1, COc1cc(F)c2ncc(Cl)c([C@H](O)CN3CCC(NCc4cc5c(cn4)OCCO5)CC3)c2c1, CN1CCCN(Cc2ccc(-c3cccc(NC(=O)c4ccc(F)cc4)c3)cc2)CC1, COc1cccc(CNC(=O)c2cnc(N3CCN(c4ccncc4)CC3)c(Cl)c2)c1, COc1ccc(CNCc2ccccc2)cc1-c1ccc(S(=O)(=O)NCCN2CCCC2)cc1, O=C(Nc1cc(Cl)c(Cl)cc1NC(=O)c1cccc(-c2ccccc2)c1O)c1cccc(-c2ccccc2)c1O, CCc1c(C)nc2nc(Cc3cccc(F)c3)nn2c1N1CCN(c2ccccn2)CC1, Cn1ncc2c3c(CCN4CCC(NCc5cc6c(cn5)OCCO6)CC4)c(Cl)cnc3ccc21, CCCc1cn2c3c(cc(C(=O)N[C@@H](Cc4ccccc4)[C@H](O)CNC4CCCCC4)cc13)N(CC)S(=O)(=O)CC2, CC(C)CNCc1cccc(-c2cccc(CNCCCN3CCN(C)CC3)c2)c1, CC(CCc1ccccc1)NCC(O)c1ccc2c(c1)S(=O)(=O)c1ccccc1N2 (stereo not drawn)

These molecules were tested against Calcium-dependent protein kinase 4 (Plasmodium falciparum (isolate 3D7)) (UniProt Q8IBS5) (assay: PfCDPK4 kinase inhibitors, biochemical, TCAMS library (AID 1159588)). Settings: recombinant PfCDPK4, Kinase-Glo ATP depletion luminescence.
Sequence of Calcium-dependent protein kinase 4 (Plasmodium falciparum (isolate 3D7)) (Q8IBS5 whole entry, looked up): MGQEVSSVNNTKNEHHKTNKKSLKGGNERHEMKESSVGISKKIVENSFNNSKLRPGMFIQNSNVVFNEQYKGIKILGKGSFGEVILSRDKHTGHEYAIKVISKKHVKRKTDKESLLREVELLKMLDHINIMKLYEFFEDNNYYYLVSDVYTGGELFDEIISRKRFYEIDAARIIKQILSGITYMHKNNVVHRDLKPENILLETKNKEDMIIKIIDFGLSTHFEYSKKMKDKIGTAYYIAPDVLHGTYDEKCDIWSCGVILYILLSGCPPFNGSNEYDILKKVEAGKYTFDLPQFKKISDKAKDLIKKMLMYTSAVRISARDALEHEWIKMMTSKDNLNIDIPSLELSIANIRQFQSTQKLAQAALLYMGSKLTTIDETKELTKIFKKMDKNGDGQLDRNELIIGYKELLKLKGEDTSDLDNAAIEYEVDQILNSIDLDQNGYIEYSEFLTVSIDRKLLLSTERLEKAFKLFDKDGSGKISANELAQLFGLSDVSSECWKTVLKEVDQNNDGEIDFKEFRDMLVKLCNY

outcome, inactive:
COc1ccc(C(C(=O)NC2CCN(C[C@H](O)c3ccnc4ccc(OC)cc34)CC2)N2CCN(Cc3ccccc3)CC2)cc1 (stereo partly drawn), CS(=O)(=O)c1ccc2nc(NC(=O)c3csnn3)sc2c1, O=C(/C=C/c1ccc(Cl)c(Cl)c1)NCCCCCN1CCCN(C(=O)Nc2cccc(F)c2)CC1, Cn1ccnc1S(=O)(=O)CCNCc1ccc(-c2ccc3ncnc(Nc4ccc(OCc5cccc(F)c5)c(Cl)c4)c3c2)o1, Cc1ccccc1C1CCN(C2CCC(NC(=O)/C=C/c3cccc(F)c3)CC2)CC1 (stereo not drawn), Cc1nc2ccccc2c(=O)n1NCc1ccc(Cl)c(Cl)c1, CCNc1cc(C)nc(Nc2ccc(NS(=O)(=O)c3ccccc3)cc2)n1, CCCCCCCc1ccc(-c2c(C)[nH]c(C)c(Cl)c2=O)cn1, O=C(C=Cc1cn(-c2ccccc2)nc1-c1cccs1)N1CCN(c2ccncc2)CC1, O=C(Nc1ccc(C(F)(F)F)cc1)Nc1ccccc1N1CCNCC1, CCC(CC(NCCCCNC(=O)c1ccc(NC(=O)c2ccc(Cl)cc2)cc1)c1ccccc1)c1ccccc1OC (stereo not drawn), O=C(/C=C/c1ccc(Cl)c(Cl)c1)NCCCCCN1CCC(NC(=O)Nc2cccc(C(F)(F)F)c2)CC1, Cc1noc(C)c1-c1ccc2c(Nc3ccccc3C(C)(C)C)c(C(=O)NCc3ccc(OC(C)C)cc3)cnc2c1, FC(F)(F)c1cccc(CNCCCCCNCc2ccc(Cl)cc2)c1, C[C@@H]1CN(c2nc(NCCc3ccc(O)cc3)nc(NCc3ccccc3-c3ccc(C(F)(F)F)cc3)n2)C[C@H](C)N1, CC1(CCc2ccccc2)N=C(N)N=C(N)C1c1ccc(Cl)c(Cl)c1 (stereo not drawn), CCN(CC)C(=NCCCCCCN=C(NC(N)=NCc1cccc(Cl)c1)N(CC)CC)NC(N)=NCc1cccc(Cl)c1, Cc1nc(-c2ccc(-c3ccc(NC(=O)c4coc5ccc(N6C[C@@H](C)N[C@@H](C)C6)cc45)cc3)c(C)c2)no1, COc1ccc(CCn2c(=N)c(C(=O)NCc3cccnc3)cc3c(=O)n4cccc(C)c4nc32)cc1, O=C(NCC1CCN(Cc2ccc(F)cc2)C1)c1cc(-c2cccc(C(F)(F)F)c2)cs1 (stereo not drawn), c1ccc(COc2ccc(C3CCCCC3)cc2)nc1, Clc1ccc2c(NCCNc3ccnc4cc(Cl)ccc34)ccnc2c1, NC1=NC(c2ccccc2)(c2ccccc2)C(=O)N1CC1CCC1, CCc1cn2c3c(cc(C(=O)N[C@@H](Cc4cc(F)cc(F)c4)[C@H](O)CNC4CC4)cc13)N(C)S(=O)(=O)CC2, CCNc1cc(C(=O)N[C@@H](Cc2ccc(F)c(F)c2)[C@H](O)CNCc2cccc(OC)c2)cc(N2CCCCS2(=O)=O)c1, CN(C)CCOc1cc(NC(=O)Nc2ccc(-c3ccncc3)c(C(F)(F)F)c2)ccc1Cl, COc1c(C2CCN(CCCCNC(=O)c3noc(-c4ccc(C#N)cc4)n3)CC2)ccc2c1CCCC2, CC1(C)N=C(N)N=C(N)N1OCCCCOc1ccccc1, O=C(Nc1cccc(-c2cccc(-c3nc4ccccc4[nH]3)c2)c1)N[C@@H]1C[C@H]1c1ccccc1, COc1cc(F)c2ncc(Cl)c([C@H](O)CN3CCC(NCc4cc5c(cn4)OCCO5)CC3)c2c1, CN1CCCN(Cc2ccc(-c3cccc(NC(=O)c4ccc(F)cc4)c3)cc2)CC1, COc1cccc(CNC(=O)c2cnc(N3CCN(c4ccncc4)CC3)c(Cl)c2)c1, COc1ccc(CNCc2ccccc2)cc1-c1ccc(S(=O)(=O)NCCN2CCCC2)cc1, O=C(Nc1cc(Cl)c(Cl)cc1NC(=O)c1cccc(-c2ccccc2)c1O)c1cccc(-c2ccccc2)c1O, CCc1c(C)nc2nc(Cc3cccc(F)c3)nn2c1N1CCN(c2ccccn2)CC1, Cn1ncc2c3c(CCN4CCC(NCc5cc6c(cn5)OCCO6)CC4)c(Cl)cnc3ccc21, CCCc1cn2c3c(cc(C(=O)N[C@@H](Cc4ccccc4)[C@H](O)CNC4CCCCC4)cc13)N(CC)S(=O)(=O)CC2, CC(C)CNCc1cccc(-c2cccc(CNCCCN3CCN(C)CC3)c2)c1, CC(CCc1ccccc1)NCC(O)c1ccc2c(c1)S(=O)(=O)c1ccccc1N2 (stereo not drawn)
